The test system of one test is Sam68 (KHDRBS1). The test can be described thus: compounds binding KHDRBS1 protein – biochemical, small-molecule microarray, 635 nm fluorescence, primary screen (AID 1125).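 Note: score merges 667 nm channel intensity with signal to noise over triplicate slides.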 The conditions noted are these: higher = more signal.
`Cc1cc(C)cc(N2C(=O)CSC2c2cccc([N+](=O)[O-])c2)c1` (stereo not drawn) registered a composite z-score of 1.3. With `COCCOC(=O)N1C(=O)[C@@]2(c3cc(C#CC4(O)CCCCCC4)ccc31)[C@H](c1ccc(O)cc1)N1[C@H](c3ccccc3)[C@H](c3ccccc3)OC(=O)[C@H]1[C@@H]2C(=O)NC[C@H](O)c1ccccc1`, the composite z-score stood at 1.3. `COC(=O)c1cn(C[C@@H](Cc2ccccc2)NC(=O)N[C@H](CO)CCc2oc(C(C)=O)c(C(=O)OC)c2C(=O)OC)nn1` came in with a composite z-score of 1.01.

As to `COC(=O)[C@@]1(Cc2ccccc2)[C@H]2c3cc(C(=O)N(C)C)n(Cc4c(CO)[nH]cc(C)c4=O)c3C[C@H]2CN1C(=O)c1ccccc1`, the composite z-score came to 0.432. Regarding `CC(=O)NCCCC[C@@H]1NC(=O)[C@@H]2C[C@H](C(=O)NCCCC[N+](C)(C)C)[C@H](c3ccc(O)cc3)N2C1=O`, the composite z-score is 1.29. Same read-out and setting: under `COc1ccc([Si](C)(C)[C@@H]2[C@@H](CC(=O)N3Cc4ccccc4C[C@H]3CO)O[C@]3(C(=O)N(C)c4ccccc43)[C@H]2C)cc1` stands 1.3; under `COCCOC(=O)N1C(=O)[C@@]2(c3cc(C#CC4=CCCCC4)ccc31)[C@H](C(N)=O)[C@H]1C(=O)O[C@H](c3ccccc3)[C@H](c3ccccc3)N1[C@@H]2c1ccccc1OCCO`, 1.31. On the same count and under the same terms, under `COC(=O)[C@@]1(Cc2ccc(OC)cc2)[C@@H]2C(=CC(=O)[C@H]2CC(=O)C(=O)N(C)C)CN1C(=O)c1ccccc1` stands 1.31.

The test system of another test is Chordin-like protein 2 (CHRDL2). Nature of the test: compounds binding chordin-like 2 – biochemical, small-molecule microarray, 635 nm fluorescence, primary screen (AID 1126).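 Note: printed compound slides probed with Chrdl2 protein at 4 µg/mL for 1 h at 4 C; score merges 667 nm emission intensity with signal to noise over three replicate slides.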 The conditions noted are these: fluorescence 635 nm, higher = more signal.
Consider `CC[C@H]1C2=C3C(CC[C@H]4C(OCc5ccc(F)cc5C(F)(F)F)OC[C@](C)([C@@H]34)N(C(=O)OC(C)(C)C)C2)C(COC)C1COC` (stereo partly drawn), for which the composite z-score is -0.882. In the case of `CC(C)N1C(=O)C[C@@](C(=O)NCCCN(C)C)(c2ccc([N+](=O)[O-])cc2)[C@H]1c1ccc(CO)cc1`, the composite z-score was -0.0507. With `NC(=O)NCC#Cc1ccc2c(c1)[C@]1(C(=O)N2)[C@H](C(=O)NC[C@H](O)c2ccccc2)[C@H]2C(=O)O[C@H](c3ccccc3)[C@H](c3ccccc3)N2[C@@H]1c1ccc(OCCO)cc1`, the composite z-score is -0.0806. Take `Cc1ccccc1C(O)C1C=CC2C(=O)N(C)C(=O)C2N1N(c1ccccc1)c1ccccc1` (stereo not drawn): the composite z-score came out at 0.682. Consider `C=CCC(OC(C)=O)[C@@H]1[C@@H](N(Cc2cc3ccccc3o2)C(=O)c2ccc(C)cc2)c2cc(OCCCO)ccc2N1C(=O)Cc1ccc(OC)cc1` (stereo partly drawn), for which the composite z-score amounted to 0.172. Molecule `COC(=O)C1=CC(CCCO)=CC(C2CC2)N(C)C=C1C(=O)OC` (stereo not drawn) displayed a composite z-score of -0.761.

Take `COc1cc2c(cc1OC)CN(C(=O)[C@@H]1[C@H]3C(=O)O[C@H](c4ccccc4)[C@H](c4ccccc4)N3[C@H](c3ccc(OCCO)cc3)[C@@]13C(=O)Nc1ccc(C#CC4(O)CCCCCC4)cc13)CC2`: the composite z-score was determined as 0.978.

Molecule `COc1cc(OC)c(C(O)C2C=CC3C(=O)N(c4ccccc4)C(=O)C3N2Nc2ccccc2)cc1Br` (stereo not drawn) showed a composite z-score of -1.07.

For `COc1ccc([Si](C)(C)[C@@H]2[C@@H](CC(=O)N(CCO)Cc3ccccc3)O[C@]3(C(=O)N(Cc4cccc(N5C(=O)c6cccc7cccc5c67)c4)c4ccccc43)[C@H]2C)cc1`, the composite z-score turned out to be 0.432. Regarding `COC(=O)c1c2oc(c1C(=O)OC)C(=O)N(C)Cc1cn(nn1)C[C@H](Cc1ccccc1)NC(=O)N[C@H](CO)CC2`, the composite z-score is -0.516. The same measure, in the same setting: under `O=C(CS)NCCCCCCNC(=O)[C@H]1C[C@H]2C(=O)N[C@@H](Cc3ccccc3)C(=O)N2[C@H]1c1ccc(O)cc1` stands 0.757; under `O=C1C2C=CC(C(O)c3ccccc3)N(Nc3ccccc3F)C2C(=O)N1c1ccccc1` (stereo not drawn), 0.18. Same read-out and setting: under `CC(C)(C)N1CC=CC23O[C@@H]4C=CCOC(=O)[C@@H]4[C@H]2C(=O)N(CCCCCCO)[C@@H]3C1=O` (stereo partly drawn) stands -0.677; under `CCCCO[C@H]1C[C@H]2C(I)=C[C@@H]1C(=O)[C@]21CO1`, 0.377; under `C=CCOC(=O)[C@H]1[C@@H]2C(=O)O[C@@H](c3ccccc3)[C@@H](c3ccccc3)N2[C@@H](c2ccc(OCCOC(=O)[C@@H]3C[C@@H]4C(=O)N5CCC[C@H]5C(=O)N4[C@@H]3c3ccc(O)cc3)cc2)[C@]12C(=O)Nc1ccc(I)cc12`, 0.851. As for `C=CCOC(=O)[C@H]1[C@@H]2C(=O)O[C@@H](c3ccccc3)[C@@H](c3ccccc3)N2[C@@H](c2ccc(OCCOC(=O)[C@H]3C[C@H]4C(=O)N[C@@H](CCCCNC(C)=O)C(=O)N4[C@H]3c3ccc(O)cc3)cc2)[C@]12C(=O)Nc1ccccc12`, the composite z-score is 0.998. Consider `CCOc1cc(C(O)C2C=CC3C(=O)N(C)C(=O)C3N2Nc2ccccc2)ccc1O` (stereo not drawn), for which the composite z-score was 0.0675. Molecule `C#CCN([C@@H](Cc1ccc(O)cc1)C(=O)OC)[C@@H](/C=C/C1CC1)[C@H](O)Cc1ccccc1` had a composite z-score of 0.523. The molecule `O=c1n(-c2ccccc2)c(=O)n2n1CC(COc1ccccc1)=C([C@H](O)CCc1ccccc1)[C@@H]2CO` came in with a composite z-score of 0.315. Still for that read-out and setting: the same measure for `CC(=O)NCCCC[C@@H]1NC(=O)[C@H]2C[C@@H](C(=O)NCCCC[N+](C)(C)C)[C@@H](c3cccc(OCCO)c3)N2C1=O`: 1.49; for `CN1C(=O)C2C=CC(C(O)c3ccccn3)N(N(c3ccccc3)c3ccccc3)C2C1=O` (stereo not drawn): 0.227. `C[N+](C)(C)CCCCCCNC(=O)[C@H]1C[C@H]2C(=O)NCC(=O)N2[C@H]1c1ccc(O)cc1` gave a composite z-score of 0.856.

`CCCC[C@@H]1C[C@H]1[C@@H](NC(=O)c1cccs1)c1ccc(C(F)(F)F)cc1` returned a composite z-score of 0.149. Molecule `COc1ccc(CCN2C(=O)[C@@]3(Cc4ccccc42)c2ccccc2C(=O)N(Cc2ccccc2OC)[C@H]3c2ccc(CO)cc2)cc1` yielded a composite z-score of -0.761. `C[C@@H]1NC(=O)[C@@]23C(=O)N[C@@H](Cc4ccccc4)C2[C@H](C)[C@@]2(C)O[C@H]2C3/C=C/C/C=C\CNC(=O)[C@@H]2CCCN2C1=O` (stereo partly drawn) had a composite z-score of 0.18. In turn, `C=C(/C(=C/C[C@H](OC(C)=O)c1cccc(OCCO)c1)c1cnc2ccccc2c1)C(C)C` yielded a composite z-score of 1.05. On the same count and under the same terms, under `[N-]=[N+]=NCc1ccccc1[C@H]1OC(c2ccc(OCCCO)cc2)=N[C@@]1(CCS(=O)(=O)c1ccccc1)C(=O)NCC(O)CO` (stereo partly drawn) stands -0.0485.

As for `Cc1cc(C)cc(N2C(=O)CSC2c2cccc([N+](=O)[O-])c2)c1` (stereo not drawn), the composite z-score is 0.052. Molecule `COCCOC(=O)N1C(=O)[C@@]2(c3cc(C#CC4(O)CCCCCC4)ccc31)[C@H](c1ccc(O)cc1)N1[C@H](c3ccccc3)[C@H](c3ccccc3)OC(=O)[C@H]1[C@@H]2C(=O)NC[C@H](O)c1ccccc1` registered a composite z-score of 0.97. `COC(=O)c1cn(C[C@@H](Cc2ccccc2)NC(=O)N[C@H](CO)CCc2oc(C(C)=O)c(C(=O)OC)c2C(=O)OC)nn1` showed a composite z-score of 1.15. `COC(=O)[C@@]1(Cc2ccccc2)[C@H]2c3cc(C(=O)N(C)C)n(Cc4c(CO)[nH]cc(C)c4=O)c3C[C@H]2CN1C(=O)c1ccccc1`: the composite z-score was -0.26. The molecule `CC(=O)NCCCC[C@@H]1NC(=O)[C@@H]2C[C@H](C(=O)NCCCC[N+](C)(C)C)[C@H](c3ccc(O)cc3)N2C1=O` yielded a composite z-score of 1.35. `COc1ccc([Si](C)(C)[C@@H]2[C@@H](CC(=O)N3Cc4ccccc4C[C@H]3CO)O[C@]3(C(=O)N(C)c4ccccc43)[C@H]2C)cc1` yielded a composite z-score of 1.13. Consider `COCCOC(=O)N1C(=O)[C@@]2(c3cc(C#CC4=CCCCC4)ccc31)[C@H](C(N)=O)[C@H]1C(=O)O[C@H](c3ccccc3)[C@H](c3ccccc3)N1[C@@H]2c1ccccc1OCCO`, for which the composite z-score is 0.588. Same read-out and setting: under `COC(=O)[C@@]1(Cc2ccc(OC)cc2)[C@@H]2C(=CC(=O)[C@H]2CC(=O)C(=O)N(C)C)CN1C(=O)c1ccccc1` stands -0.501.

The record behind these values is PubChem BioAssay.
